The panel holds about 83,000 compounds, 20% with a hit somewhere; the sample as a whole holds those more often.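 Values shown are percent growth following 48 h exposure of cells in 96-well plates to a single concentration of compound; below 10 was considered active.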 Unmarked numbers belong to inactive results. Active and inactive are the calls of the source.
The compounds below were run on SF-539 CNS (assay: NCI-60 one-dose screen, 48 h (100 = growth as untreated, 0 = no growth, -100 = all killed)). Details: 10 µM unless noted.

Row | Compound | growth
1 | COC(=O)[C@]12CCC(C)(C)C[C@H]1C1=CC[C@@H]3[C@@]4(C)C/C(=C/c5cccnc5)C(=O)C(C)(C)[C@@H]4CC[C@@]3(C)[C@]1(C)CC2 | -76.6% [100 µM] (active)
2 | CC(C)[C@H]1COC(=O)N1[C@@H]1C(=O)N([C@@H](CCC(=O)N2CCN(C3CCCC3)CC2)C(=O)N[C@@H]2CCCc3ccccc32)[C@@H]1/C=C/c1cccc(Cl)c1 | 68.9%
3 | CCN=Cc1c(O)c(O)c(C(C)C)c2cc(C)c(-c3c(C)cc4c(C(C)C)c(O)c(O)c(C=NCC)c4c3O)c(O)c12 | 55.2%
4 | O=c1cc(-c2ccccc2)oc2c(O)c(O)ccc12 | 53.1%
5 | COc1ccc(C2NC(=O)C(C#N)c3c2sc2c(F)cccc32)cc1 (centres undefined) | 39.5%
6 | COc1cc(-c2nc(SCCC(C)C)nc(Nc3ccccc3)c2C#N)cc(OC)c1OC | 96.2%
7 | O=C(N/N=C\c1cc(Cl)ccc1O)N/N=C/c1cc(Cl)ccc1O | 39.3%
8 | Cc1ccc(S(=O)(=O)Oc2ccc([N+](=O)[O-])cc2[N+](=O)[O-])cc1 | 93.6%
9 | COCCCNc1nc(NC(=O)c2cc(OC)cc(OC)c2)cc(-c2cccnc2)n1 | 88.9%
10 | CC1(C)CC[C@]2(C(=O)O)CC[C@]3(C)C(=CC[C@@H]4[C@@]5(C)C/C(=C/c6ccco6)C(=O)C(C)(C)[C@@H]5CC[C@]43C)[C@@H]2C1 | -83.3% [100 µM] (active)
11 | O=C(N=c1n(-c2ccccc2)nc2n1CCN2C1=NCCN1)c1ccc(Cl)cc1 | 77.8%

Each compound was assayed on UACC-257 melanoma in the same assay as above. Details: 10 µM unless noted.

Row | Compound | growth
12 | CC1=CCc2ccccc21 | 105%
13 | O=C1Nc2ccccc2/C1=C/C(=O)c1ccc(N2CCCCC2)cc1 | 97.7%
14 | COc1ccc2nc3c(cc2c1)C(=O)CC(c1ccccc1)C3 (centres undefined) | 82.9%
15 | Oc1ccc(N=Nc2nccs2)c(O)c1 | 99.5%
16 | Cc1cc(-c2ccc(N=Nc3c(S(=O)(=O)O)cc4cc(S(=O)(=O)O)cc(N)c4c3O)c(C)c2)ccc1N=Nc1cc(S(=O)(=O)O)c2ccccc2c1O | 97.7%
17 | C#CCNC(=O)CC[C@]1(C)[C@H]2CC[C@@H]3[C@@H]([C@@](C)(O)CCC=C(C)C)CC[C@@]3(C)[C@]2(C)CC[C@H]1C(=C)C | 61.5% [100 µM]
18 | CC(=O)Nc1ccc2nc3ccc(NC(C)=O)cc3[n+](-c3ccccc3)c2c1 | 94.5%
19 | CCN(CC)CCCCCCNc1cccc2cc(Br)cnc12 | 80.7%
20 | COc1ccc(NC(=S)NNc2ccc(-c3ccc(OC)c(OC)c3)nn2)cc1 | 103%
21 | O=[N+]([O-])c1cc([N+](=O)[O-])c(NN=C(c2ccc(O)cc2)c2ccc(O)cc2)cc1Cl | -79.9% (active)
22 | CC(C)C1=NOC(=O)C1=Cc1cn(-c2ccccc2)nc1-c1cccc([N+](=O)[O-])c1 | 104%
23 | C=C(C)[C@@H]1CC[C@]2(C(=O)NCCNCCNCCN)CC[C@]3(C)[C@H](CC[C@@H]4[C@@]5(C)CC[C@H](O)C(C)(C)[C@@H]5CC[C@]43C)[C@@H]12 | -39.6% [100 µM] (active)
24 | O=C1COCCN1c1ccc(Nc2nc(Cl)nc(N3CCOCC3)n2)cc1 | 98.2%
25 | Cn1cc(-c2noc(-c3cn(C)c4ncc(F)cc34)n2)c2cc(Br)ccc21 | 98.7%
26 | CC1(C)NCCC[C@]2(C)[C@H]3C=CC4=C5C[C@](C)(CO)CC[C@]5(C)CC[C@@]4(C)[C@]3(C)CC[C@@H]12 | -80.5% [100 µM] (active)
27 | CCCC(NC(=O)OCc1ccccc1)C(=O)O (centres undefined) | 36.1%
28 | CC(C)C1=NOC(=O)C1=Cc1cn(-c2ccccc2)nc1-c1ccc(Cl)cc1 | 105%
29 | COc1cc(OC)cc(C(=O)Nc2cc(-c3cccnc3)nc(NCCCN3CCOCC3)n2)c1 | 88.6%
30 | Brc1ccc2c(c1)CN(C1CCCCC1)CO2 | 120%

Row | Compound | growth
31 | CC/C=C(\C)C(CCC)(CN=O)C(=O)OCC (centres undefined) | 85.8%
32 | O=C(Nc1ccc(F)cc1)c1ccccc1 | 107%
33 | O=C(O)c1cccc(CN2CCN(c3cc4c(cc3F)c(=O)c(C(=O)O)cn4C3CC3)CC2)c1O | 97.7%
34 | COC(=O)c1c(C)[nH]c(/C=C2\N=C(c3ccc[nH]3)C=C2OC)c1C | -49% (active)
35 | C=CCCC1(C)NC(=O)NC1=O (centres undefined) | 104%
36 | O=[N+]([O-])c1cccc(N=NNc2cccc([N+](=O)[O-])c2)c1 | 103%
37 | Cc1ccc(N)c(O)c1 | 80.6%
38 | CCN(CC)c1ccc2cc(NC(=O)OCCNC(=O)CCNC(=O)[C@H](CC(C)C)NC(=O)C(C)(C)NC(=O)C(C)(C)NC(=O)[C@H](CC(C)C)NC(=O)CCNC(=O)C(C)(C)NC(=O)[C@H](CC(C)C)NC(=O)CCNC(=O)[C@@](C)(CC)NC(=O)[C@H](C)NC(=O)CCNC(=O)C(C)(C)NC(=O)[C@H](C)NC(=O)[C@@H]3CCCN3C(=O)[C@@](C)(CC)NC(=O)[C@H](Cc3ccccc3)NC(=O)C3CCCN3C(=O)C(C)(C)NC(=O)C3CCCN3C(=O)C(C)(C)NC(C)=O)c(=O)oc2c1 (some centres undefined) | -89.4% (active)
39 | COC(=O)[C@]12CCC(C)(C)C[C@H]1C1=CC[C@@H]3[C@@]4(C)C/C(=C/c5cccnc5)C(=O)C(C)(C)[C@@H]4CC[C@@]3(C)[C@]1(C)CC2 | -29.2% [100 µM] (active)
40 | CC(C)[C@H]1COC(=O)N1[C@@H]1C(=O)N([C@@H](CCC(=O)N2CCN(C3CCCC3)CC2)C(=O)N[C@@H]2CCCc3ccccc32)[C@@H]1/C=C/c1cccc(Cl)c1 | 20.5%
41 | CCN=Cc1c(O)c(O)c(C(C)C)c2cc(C)c(-c3c(C)cc4c(C(C)C)c(O)c(O)c(C=NCC)c4c3O)c(O)c12 | 85.2%
42 | O=c1cc(-c2ccccc2)oc2c(O)c(O)ccc12 | 85.3%
43 | COc1ccc(C2NC(=O)C(C#N)c3c2sc2c(F)cccc32)cc1 (centres undefined) | 63.9%
44 | COc1cc(-c2nc(SCCC(C)C)nc(Nc3ccccc3)c2C#N)cc(OC)c1OC | 107%
45 | O=C(N/N=C\c1cc(Cl)ccc1O)N/N=C/c1cc(Cl)ccc1O | 65.5%
46 | Cc1ccc(S(=O)(=O)Oc2ccc([N+](=O)[O-])cc2[N+](=O)[O-])cc1 | 86.2%
47 | COCCCNc1nc(NC(=O)c2cc(OC)cc(OC)c2)cc(-c2cccnc2)n1 | 106%
48 | CC1(C)CC[C@]2(C(=O)O)CC[C@]3(C)C(=CC[C@@H]4[C@@]5(C)C/C(=C/c6ccco6)C(=O)C(C)(C)[C@@H]5CC[C@]43C)[C@@H]2C1 | -23.7% [100 µM] (active)
49 | O=C(N=c1n(-c2ccccc2)nc2n1CCN2C1=NCCN1)c1ccc(Cl)cc1 | 102%

Reference: PubChem BioAssay (NCI)
